M18AAP inhibitor: PfM18AAP enzyme inhibition. hit rate 1.2% among 290,000. AID 1822. recombinant PfM18AAP, H-Glu-NHMec fluorogenic cleavage. inhibition, % at 7.35 µM;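 active = inhibition above the campaign mean inhibition over all tested compounds plus 3 SD, cut at about 28% in these data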;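 also: 0% = plate median of test compound wells and 100% = 2 mM ZnCl2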
Cardio protect: myocardial damage modulation in H9c2 cells; H9c2 cardiomyocytes, H2O2 injury protection, ATPLite, 2 h; protection from H2O2 cell death, % at 20 µM; hit rate 0.63% among 360,000;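 active = compounds giving at least 50% protection of heart cells from peroxide-induced death in the single-dose screen, raw or plate-pattern-corrected value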;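 also: 0% = DMSO wells with peroxide and 100% = DMSO wells without peroxide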
ALR inh: blocks human ALR sulfhydryl oxidase activity | purified ALR, DTT oxidation, H2O2 HRP-luminol luminescence | inhibition, % (concentration not given with the values) | hit rate 3.8% among 290,000 | AID 485317;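 active = mean replicate inhibition above about 79%, with every replicate also reaching it, limit read from the data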
Target sequence (P55789 whole entry, looked up): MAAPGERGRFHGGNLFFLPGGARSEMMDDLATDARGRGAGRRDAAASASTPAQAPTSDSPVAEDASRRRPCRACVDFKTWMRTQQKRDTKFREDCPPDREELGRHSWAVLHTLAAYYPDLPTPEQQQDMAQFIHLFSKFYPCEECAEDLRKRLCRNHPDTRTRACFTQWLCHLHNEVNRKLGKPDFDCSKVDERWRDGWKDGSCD
PHOSPHO1 inh: inhibitors of human PHOSPHO1 phosphatase; Q8TCT1; recombinant PHOSPHO1, absorbance phosphatase assay; inhibition, % at 13.3 µM; hit rate 1.1% among 290,000; AID 1565; in the data active = inhibition above about 60%
Target sequence (Q8TCT1 whole entry, looked up): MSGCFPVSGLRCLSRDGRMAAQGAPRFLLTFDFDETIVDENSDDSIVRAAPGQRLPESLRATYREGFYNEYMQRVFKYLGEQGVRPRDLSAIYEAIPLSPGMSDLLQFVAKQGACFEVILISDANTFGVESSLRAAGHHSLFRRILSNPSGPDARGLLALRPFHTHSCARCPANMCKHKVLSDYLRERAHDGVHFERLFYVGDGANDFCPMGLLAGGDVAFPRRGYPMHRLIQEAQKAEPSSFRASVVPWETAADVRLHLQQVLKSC
PfG6PD inh: PfG6PD (Plasmodium falciparum) enzyme inhibition; PfGluPho enzyme, NADPH resazurin-diaphorase fluorescence; inhibition, % at 20 µM; hit rate 0.78% among 350,000; AID 504690;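 active = inhibition reaching at least a set limit at 20 µM in the primary screen, cut at about 59% in these data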;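 also: 0% = DMSO wells with substrate and 100% = DMSO wells lacking glucose-6-phosphate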
PfG6PD confirm: PfG6PD inhibition, single-dose confirmed | recombinant PfGluPho, NADPH-diaphorase-resazurin fluorescence | AID 504753 | hit rate 34% among 2,400 | inhibition, % at 20 µM | shares compounds with PfG6PD inh;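 active = inhibition of at least 50% at 20 µM in any single replicate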;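 also: 0% = DMSO with substrate and 100% = DMSO lacking glucose-6-phosphate substrate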
Diaphorase 10uM: diaphorase inhibition or oxidation at 10 uM NADPH. diaphorase-coupled resazurin reduction, fluorescence, NADPH 10 uM. shares compounds with PfG6PD inh. hit rate 39% among 820. inhibition, % at 20 µM;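 active = average inhibition reaching 50% or more with the compound at 20 µM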;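 also: resorufin red fluorescence formed as diaphorase reduces resazurin using NADPH; 0% = DMSO with enzyme and 100% = DMSO without enzyme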
Diaph ctr 30uM: inhibits diaphorase or oxidizes, flagging false PfG6PD hits | Diaphorase/resazurin coupled assay, resorufin fluorescence, 30 uM NADPH | hit rate 29% among 820 | inhibition, % at 20 µM | shares compounds with PfG6PD inh | AID 504863;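 active = inhibition averaging 50% or more, tested at 20 µM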;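 also: 0% = DMSO with enzyme and 100% = DMSO wells lacking diaphorase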
Active calls of the source: *; ? = inconclusive; · = no result shown. Shown are actives, neighbours in structure and some others; about 5.6% of the full set was active somewhere.

SMILES | M18AAP inhibitor | Cardio protect | ALR inh | PHOSPHO1 inh | PfG6PD inh | PfG6PD confirm | others
COc1ccccc1N1CCN(C(=O)CN2C(=O)c3ccccc3C2=O)CC1 | 1 | 8 | 1 | 13 | 2 | ·
COc1cc(C(C)=O)ccc1OCC(=O)NCc1ccccc1CN1CCCC1 | · | 7 | · | · | -2 | ·
CC(=O)N(C1=C(Cl)C(=O)c2ccccc2C1=O)C1CCCCC1 | -60 | -19 | 22 | -82 | 116* | 113* | Diaphorase 10uM=98*;Diaph ctr 30uM=95*
Cc1cc(C)c(S(=O)(=O)Nc2ccccc2-c2ccccc2)c(C)c1 | 25 | -13 | 0 | -9 | 85* | 8
COc1ccc2nc3cc(Cl)ccc3c(C#N)c2c1 | 1 | -5 | -19 | 20 | 3 | ·
C#CCOCCOCCOCCNc1nc(N2CCN(C(=O)CCCCCCCCCCNC(=O)[C@H]([C@@H](C)CC)n3cc(CCCCCN)nn3)CC2)nc(N2CCN(C(=O)CCCCCCCCCCNC(=O)[C@H]([C@@H](C)CC)n3cc(CCCCN=C(N)N)nn3)CC2)n1 | · | -8 | 2 | · | · | ·
O=[N+]([O-])c1cccc(-c2nc3ccc([N+](=O)[O-])cc3[nH]2)c1 | -11 | -30 | -6 | -107 | 108* | 72* | Diaphorase 10uM=60*;Diaph ctr 30uM=59*
CC(NC(=O)COC(=O)CN1C(=O)NC2(CCCC2)C1=O)c1ccc(F)cc1 (stereo not given) | · | -2 | · | · | -9 | ·
c1csc(-c2nn3c(C4COc5ccccc5O4)nnc3s2)c1 (stereo not given) | 6 | -1 | -4 | 69* | 59* | 9
CC(=O)c1cccc(NC(=O)c2ccc(-n3cncn3)c3ccoc23)c1 | · | 14 | · | · | · | ·
CCOc1ccc(S(=O)(=O)NCc2ccccc2Cl)cc1C(N)=O | -1 | -6 | -3 | 2 | 75* | 32
CN1/C(=N\O)c2cccc3cccc1c23 | 1 | 9 | ? | 3 | 76* | 46
O=S(=O)(c1ccccc1)N1CCN(S(=O)(=O)c2ccccc2)c2ccccc21 | · | -8 | · | · | 112* | 45
COc1ccccc1C(C)NC(=O)CCC(=O)N1CCN(S(=O)(=O)c2ccc(Cl)cc2)CC1 (stereo not given) | · | -27 | · | · | -9 | ·
Cc1cc(C)c(C)c(S(=O)(=O)N2C(=S)NC(=O)C2CC(C)C)c1C (stereo not given) | -1 | -12 | · | -15 | -23 | ·
CSC[C@H]1CN(CCc2ccccc2)C(=O)[C@@H]1CC(=O)Nc1ccccc1 | · | -5 | · | · | -12 | ·
CCOc1ccc(S(=O)(=O)Nc2nc3ccccc3nc2N2CCN(C)CC2)cc1 | -8 | -12 | 6 | 1 | -24 | ·
CC(C)(C)c1csc(NC(=O)Cn2cnc3ccccc3c2=O)n1 | -2 | 7 | -2 | 3 | 68* | -4
COc1ccccc1-n1cc(-c2ccc(Br)cc2)[nH]c1=S | 7 | -5 | 1 | -56 | 17 | ·
CC1(C)C2CCC(CN=C(N)CSS(=O)(=O)O)C1C2 (stereo not given) | · | -5 | · | · | 36 | ·
Cc1onc(-c2ccccc2)c1C(=O)Nc1nnc(COc2ccc(Cl)cc2)s1 | 8 | -26 | -4 | 37 | 78* | 49
Cc1ccccc1N/C(SCc1cccc(Br)c1)=C(/C#N)C(N)=O | 2 | -16 | 3 | -12 | 97* | 67* | Diaphorase 10uM=61*;Diaph ctr 30uM=33
COc1cc(NCCCn2cnc(C(=O)Nc3ccc(C)c(C)c3)n2)cc(OC)c1OC | · | -4 | · | · | 73* | 61* | Diaphorase 10uM=-17;Diaph ctr 30uM=-16
O=C(N/N=C/c1cccc([N+](=O)[O-])c1)C(=O)N1CCCCCC1 | 0 | 0 | -15 | 9 | 80* | 58* | Diaphorase 10uM=60*;Diaph ctr 30uM=47
Cn1cc(C2=C(c3ccc(Cl)cc3Cl)C(=O)NC2=O)c2ccccc21 | 14 | 31 | -28 | 36 | 66* | -1
SMILES | M18AAP inhibitor | Cardio protect | ALR inh | PHOSPHO1 inh | PfG6PD inh | PfG6PD confirm | others
COc1ccc(OC)c(NC(=O)c2ccccc2N(Cc2ccccc2)S(C)(=O)=O)c1 | 5 | 14 | -8 | 28 | -12 | ·
CCOC(=O)c1cnc2ccc(C(=O)OC)cc2c1NCCN1CCOCC1 | 3 | 0 | 9 | 7 | 71* | 16
Cc1ccc2nc(SCC(=O)NCc3ccc(F)cc3)nc(=O)n2c1 | · | 8 | 2 | · | 4 | ·
COc1cc(/C=C2\OC(=O)c3c(OC)cccc32)ccc1O | 13 | 20 | 61 | 20 | 74* | 14
O=C(Cc1c(Cl)cccc1Cl)N/N=C/c1cccnc1 | 2 | 10 | -12 | 23 | 12 | ·
O=C1C=C(N2CCOCC2)c2ccccc2C1=O | 6 | -17 | 38 | 14 | 71* | 54* | Diaphorase 10uM=73*;Diaph ctr 30uM=83*
O=C(NNc1ccccc1[N+](=O)[O-])Nc1ccccc1 | 11 | 1 | -1 | 30 | 21 | ·
CC(=O)c1ccc(S(=O)(=O)Nc2ccc(C(=O)N3CCC3)cc2)cc1 | · | -2 | · | · | 4 | ·
CC(=O)NC(c1ccc(C(C)C)cc1)c1ccc2cccnc2c1O (stereo not given) | 8 | 19 | -9 | 14 | -18 | ·
COC(=O)[C@H](CCSC)NC(=O)c1cc2c(cn1)[nH]c1ccccc12 | 16 | -3 | · | -130 | 80* | 57* | Diaphorase 10uM=-10;Diaph ctr 30uM=-7
CC(C)C(OC(=O)c1cccs1)C(=O)NCc1ccco1 (stereo not given) | -2 | -3 | 33 | -27 | -9 | ·
O=C(Cc1cccs1)Nc1cccc(-c2nc3cc4ccccc4cc3[nH]2)c1 | -6 | -1 | 24 | 21 | 63* | 7
COC(=O)c1cc2c(n1S(=O)(=O)c1ccc(C)cc1)C(=O)C(=O)c1[nH]cc(C(=O)OCc3ccccc3)c1-2 | · | -20 | · | · | 77* | 50* | Diaphorase 10uM=36;Diaph ctr 30uM=37
Cc1cc(C)c2c(N)c(C(=O)N3CCCCCC3)sc2n1 | 19 | 0 | 21 | 6 | 70* | 1
S=C(c1ccc(Br)cc1)N1CCCC1 | -10 | -3 | -4 | · | -1 | ·
O=C(CN(Cc1ccc(F)cc1)C(=O)c1csnn1)NC1CCCC1 | -4 | 0 | -5 | 14 | -12 | ·
CCc1nnc(NC(=O)c2cccc(OC)c2)s1 | -1 | -17 | -2 | 2 | 62* | 42
O=C1S/C(=C\c2ccc(N3CCOCC3)o2)C(=O)N1Cc1c(F)cccc1Cl | 5 | -6 | -7 | 10 | 75* | 17
CC(C)(C=O)C1=CC(=O)c2ccccc2C1=O | -4 | -32 | 96* | 3 | 119* | 103* | Diaphorase 10uM=85*;Diaph ctr 30uM=66*
CC1CCc2sc3c(c2C1)c(=O)n(CC(=O)O)c(=O)n3Cc1ccc(Cl)cc1 (stereo not given) | 0 | -4 | · | -11 | -2 | ·
CC(=O)c1ccc(N2CCN(C(=O)CCC(=O)c3cccs3)CC2)cc1 | 3 | 2 | · | 44 | -13 | ·
CSc1nnc(NC(=O)c2ccc3c(c2)OCO3)s1 | 1 | -15 | -14 | 18 | 96* | 74* | Diaphorase 10uM=49;Diaph ctr 30uM=48
c1cncc(-c2nc3cc4ccccc4cc3[nH]2)c1 | 4 | -16 | -61 | 36 | 62* | 17
CCCCN(C)Cc1cc(=O)oc2cc3c(cc12)CCCC3 | -11 | 5 | -1 | 27 | 3 | ·
O=C(NN=Cc1ccc2c(c1)CCC2)c1cccc([N+](=O)[O-])c1 | · | -6 | · | · | -12 | ·
